SMILES strings stand for the structures. Results filed as inconclusive are left out. Some compounds were tested as several samples or in several runs, with calls that do not always agree. Active and inactive are the calls of the source. Calls come from the whole dose curve; as a rule, active = well fitted cell-killing curve with a large enough effect; inconclusive = small, poorly fitted or top-dose-only effect, or effect the other way; inactive = no such curve, though single readings can be large or run the other way.
Potency is the fitted concentration of half-maximal effect.

A short description of this experiment: Viability qHTS for spleen associated tyrosine kinase inhibitor (SYKi) drug resistant MV4-11 cells (AID 1963824). Note: nearly all actives have a fitted effect of over 35% in size. Conditions: SYKi-resistant MV4-11 viability, CellTiter-Glo, 72 h; series mostly up to 45 µM; viability, % of control: at the top concentration. The method, boiled down: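 SYK-inhibitor-resistant MV4-11 AML cells were seeded at 500 per well onto compound and cultured 72 hours (37 °C, 5% CO2). CellTiter-Glo was then added, and after 10 min at room temperature, luminescence gave viability.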
(In general: In qHTS, concentration-response curves come from the screen itself.)
For the compound `COC(=O)C1=COC(O[C@@H]2O[C@H](CO)[C@@H](O)[C@H](O)[C@H]2O)C2C(C)C(=O)CC12` (some centres undefined), the “viability, % of control” value is 88.2% (inactive).
In the case of `COc1cc(C2c3cc(O)c(OC)cc3CC(CO)C2CO)ccc1O` (centres undefined), the “viability, % of control” value was 111% (inactive).
As to `Cn1c(CNc2ccc(C(=N)N)cc2)nc2cc(C(=O)N(CCC(=O)O)c3ccccn3)ccc21`, the Potency is 4.11 µM (active) and the viability, % of control was 94.3% [at 0.588 µM] (inactive).
Regarding `Nc1nonc1-c1nc2cnccc2n1C1CC1`, the Potency is 2.31 µM (active).
In the case of `CC(C)(OC1OC(CO)C(O)C(O)C1O)C1CCC(O)(CO)C2CC(O)C(C)(O)C2C1` (centres undefined), the “viability, % of control” value is 101% [at 17.3 µM] (inactive).
Consider `O=C(Nc1nc2ccccc2n1CCc1ccccc1)c1ccccc1`, for which the “viability, % of control” value is 2.54% (inactive).
On to `C=CC(=O)Nc1cc(-n2c(=O)ccc3cnc4ccc(-c5ccc(NS(C)(=O)=O)cc5)cc4c32)ccc1C`, for which the Potency is 1.3 µM (active).
On to `CSc1ccc2c(c1)C(N1CCN(C)CC1)Cc1ccccc1S2` (centres undefined), for which the Potency was 26.6 µM (active).
`C/C1=C\C[C@H](O[C@@H]2O[C@H](CO)[C@@H](O)[C@H](O)[C@H]2O)/C(C)=C/[C@H]2OC(=O)[C@H](C)[C@@H]2CC1`: the “viability, % of control” value was 115% [at 17.3 µM] (inactive).
The same measure, in the same setting: under `CC[C@H](Nc1ncnc2nc[nH]c12)c1nc2cccc(F)c2c(=O)n1-c1ccccc1` stands 61.7% [at 9.25 µM] (inactive); under `CC(=O)O[C@H]1C[C@@H](O)C(C)(C)C2C[C@@H](OC(C)=O)[C@@]3(C)C4=CCC(C(CO)CC(O)C5OC5(C)C)[C@]4(C)CCC3[C@]21C` (some centres undefined), 59.2% [at 17.3 µM] (inactive).
Still for that read-out and setting: under `CCNc1nc2c(ncn2[C@H]2C[C@H](O)[C@@H](CO)O2)c(=O)[nH]1` stands 105% (inactive); under `CCc1c(C)nc2c(-c3cnn(-c4cc(CO)ccn4)c3)c[nH]n2c1=O`, 102% (inactive).
